Test [1] can be described thus: qHTS assay to identify aromatase inhibitors - cell viability counter screen (AID 743084).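 Further: cells stimulated with testosterone during compound exposure; nearly all actives have a fitted effect of over 55% in size.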 A general note: Quantitative high-throughput screening tests each substance at several concentrations.
The target in test [2] is Aryl hydrocarbon receptor (Homo sapiens) (UniProt P35869). Briefly: qHTS assay to identify small molecule that activate the aryl hydrocarbon receptor (AhR) signaling pathway (AID 743085). Further: nearly all actives have a fitted effect of over 15% in size. Further: potency means the concentration at half of the fitted maximal effect.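 On activation: HG2L7.5c1 human HepG2 liver cells with stably integrated DRE-driven firefly reporter; series mostly up to about 70 µM.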 Put shortly: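 HepG2 cells (HG2L7.5c1) stably carrying a firefly luciferase reporter driven by 20 dioxin responsive elements were exposed to compound for 24 h at 37C after a 5 h settling period; luminescence rise (ONE-Glo) indicated activation.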

A short description of test [3]: qHTS assay to identify small molecule that activate the aryl hydrocarbon receptor (AhR) signaling pathway - cell viability counter screen (AID 743086). Further: series mostly up to about 70 µM; nearly all actives have a fitted effect of over 45% in size. Summed up: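 Cytotoxicity counter screen: CellTiter-Fluor signal (30 min, 37 C) in 4000 HepG2 cells/well carrying the DRE-luciferase reporter, following 24 h compound exposure at 37 C.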
Test [4] can be described thus: qHTS assay to identify small molecule antagonists of the peroxisome proliferator-activated receptor gamma (PPARg) signaling pathway - cell viability counter screen (AID 743194). Further: nearly all actives have a fitted effect of over 55% in size. Summed up: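 Viability was measured as CellTiter-Glo luminescence in GeneBLAzer PPARg UAS-bla HEK293H cells. These cells had been exposed 17 h at 37 C to compounds together with rosiglitazone at 50 nM final, with the beta-lactamase readout taken in the same wells.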

The nature of test [5]: qHTS assay for small molecule agonists of the antioxidant response element (ARE) signaling pathway (AID 743202; active means well fitted activation curve with a large enough effect in the signal ratio in the repeat runs, not every such curve was filed as active; the % refers to the signal ratio). Summed up: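 Quantitative high-throughput format in HepG2 cells bearing an integrated ARE-beta-lactamase reporter. Compound exposure lasted 16 h at 37 C, and fluorescence was read 2 h after adding LiveBLAzer B/G substrate at room temperature.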
Test [6] is described as follows: qHTS assay for small molecule agonists of the antioxidant response element (ARE) signaling pathway - cell viability counter screen (AID 743203; calls by dose curve; further: nearly all actives have a fitted effect of over 55% in size). Summed up: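 CellSensor ARE-bla HepG2 cells, 2,000 per well, rested 5 hrs at 37C/5% CO2, then exposed to compound in DMSO for 16 hrs; viability read as CellTiter-Glo luminescence after 30 min at room temperature, in the reporter wells.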

Test [7] can be described thus: qHTS assay for small molecule activators of the heat shock response signaling pathway - cell viability counter screen (AID 743209). Further: nearly all actives have a fitted effect of over 50% in size. Summed up: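 CellSensor HSE-bla HeLa cells, plated overnight at 37 C/5% CO2, were exposed to compounds in DMSO for 5 h at 37 C. Viability was then read in the same wells by CellTiter-Glo luminescence after 30 min at room temperature.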

The nature of test [8]: qHTS assay for small molecule activators of the heat shock response signaling pathway (AID 743210; active means well fitted activation curve with a large enough effect in the signal ratio in the repeat runs, with a control signal flat, not every such curve was filed as active; the % refers to the signal ratio;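 further: HeLa cells with beta-lactamase reporter driven by heat shock elements; series mostly up to about 63 µM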). Summed up:
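HeLa HSE-bla cells, overnight plating; cpd in DMSO 5 h, 37 C; LiveBLAzer B/G FRET substrate 2.5 h RT; fluorescence intensity read.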

Test [9] can be described thus: qHTS assay to identify small molecule agonists of the peroxisome proliferator-activated receptor delta (PPARd) signaling pathway - cell viability counter screen (AID 743211). Further: nearly all actives have a fitted effect of over 55% in size. Put shortly:
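PPARd-bla HEK293H cells (UAS-beta-lactamase reporter) were treated with compounds for 17 h at 37 C. Viability was then read in the same wells by CellTiter-Glo luminescence after 30 min at room temperature.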

The target in test [10] is Peroxisome proliferator-activated receptor delta (Homo sapiens) (UniProt Q03181). As to the kind of experiment: qHTS assay to identify small molecule agonists of the peroxisome proliferator-activated receptor delta (PPARd) signaling pathway (AID 743212; calls by dose curve). Summed up:
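HEK293H PPARd-bla cells; 5 h preincubation 37 C/5% CO2; compound (DMSO) 37 C; LiveBLAzer B/G FRET substrate 2 h RT; fluorescence intensity.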

The nature of test [11]: qHTS assay to identify small molecule antagonists of the peroxisome proliferator-activated receptor delta (PPARd) signaling pathway - cell viability counter screen (AID 743213). Further: nearly all actives have a fitted effect of over 50% in size. Summed up:
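PPARd-bla HEK293H cells were treated with compounds plus agonist L165041 (300 nM final) for 17 h at 37 C. Viability was then read in the same wells by CellTiter-Glo luminescence after 30 min at room temperature.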

The nature of test [12]: qHTS assay to identify small molecule agonists of the farnesoid-X-receptor (FXR) signaling pathway - cell viability counter screen (AID 743218). Further: nearly all actives have a fitted effect of over 45% in size. Summed up:
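FXR-UAS-bla HEK 293T cells, plated 5 h at 37 C, were exposed to compounds for 16 h at 37 C. CellTiter-Glo was then added to the same wells as the bla readout; luminescence read after 30 min at room temperature.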

Test [13] can be described thus: qHTS assay to identify small molecule antagonists of the farnesoid-X-receptor (FXR) signaling pathway - cell viability counter screen (AID 743221; active means well fitted cell-killing curve with a large enough effect in the repeat runs, not every such curve was filed as active; further: nearly all actives have a fitted effect of over 50% in size). Put shortly: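 FXR-UAS-bla HEK 293T cells were treated with test compounds plus chenodeoxycholic acid (50 uM final) for 16 h at 37 C. Cell viability in the same wells was then read as CellTiter-Glo luminescence after 30 min at room temperature.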

For test [14], the target named is Vitamin D3 receptor (Homo sapiens) (UniProt P11473). Briefly: qHTS assay to identify small molecule agonists of the vitamin D receptor (VDR) signaling pathway (AID 743222; calls by dose curve). Put shortly: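 VDR-bla cells were plated 4 h at 37C/5% CO2, then exposed to compounds in DMSO for 16 h. After LiveBLAzer B/G FRET substrate addition and 2 h at room temperature, beta-lactamase reporter fluorescence was read.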

Test [15] has the same target. Briefly: qHTS assay to identify small molecule antagonists of the vitamin D receptor (VDR) signaling pathway (AID 743223; active means well fitted inhibition curve with a large enough effect in the signal ratio in the repeat runs, not every such curve was filed as active; the % refers to the signal ratio). Summed up:
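VDR-bla cells were plated, incubated 4 h at 37C, then given compound and 1alpha,25-dihydroxyvitamin D3 (3 nM final). After 16 h at 37C, LiveBLAzer B/G FRET substrate was added for 2 h at room temperature and fluorescence read.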

The target in test [16] is Peroxisome proliferator-activated receptor gamma (Homo sapiens) (UniProt P37231). Briefly: qHTS assay to identify small molecule agonists of the peroxisome proliferator-activated receptor gamma (PPARg) signaling pathway (AID 743094; active means well fitted activation curve with a large enough effect in the signal ratio in the repeat runs, not every such curve was filed as active; the % refers to the signal ratio). Summed up:
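GeneBLAzer PPARg UAS-bla HEK293H cells carrying a stably integrated beta-lactamase reporter were pre-incubated 5 h at 37C, then exposed to compounds in DMSO for 17 h at 37C; LiveBLAzer B/G FRET substrate was added for 1 h at room temperature and fluorescence read.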

For test [17] the target is unchanged. As to the kind of experiment: qHTS assay to identify small molecule antagonists of the peroxisome proliferator-activated receptor gamma (PPARg) signaling pathway (AID 743191; calls by dose curve; further: series mostly up to about 63 µM; nearly all actives have a fitted effect of over 30% in size). Put shortly: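 Beta-lactamase reporter under UAS control in HEK293H PPARg-bla cells; compound treatment 17 h at 37C. Read-out: fluorescence intensity after 1 h room-temperature incubation with LiveBLAzer B/G FRET substrate.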

Test [18] has as its target Bile acid receptor (Homo sapiens) (UniProt Q96RI1). Briefly: qHTS assay to identify small molecule antagonists of the farnesoid-X-receptor (FXR) signaling pathway (AID 743217; active means well fitted inhibition curve with a large enough effect in the signal ratio in the repeat runs, not every such curve was filed as active; the % refers to the signal ratio). Put shortly: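 FXR-UAS-bla HEK 293T cells pre-incubated 5 h at 37 °C, then exposed to compounds with chenodeoxycholic acid (50 uM final) for 16 h at 37 °C. Beta-lactamase reporter read by LiveBLAzer B/G FRET substrate fluorescence after 2 h at room temperature.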

For test [19] the target is unchanged. As to the kind of experiment: qHTS assay to identify small molecule agonists of the farnesoid-X-receptor (FXR) signaling pathway (AID 743220; active means well fitted activation curve with a large enough effect in the signal ratio in the repeat runs, not every such curve was filed as active; the % refers to the signal ratio). Put shortly: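 Beta-lactamase reporter under UAS control in GeneBLAzer FXR HEK 293T cells (5000/well) measured with LiveBLAzer FRET substrate after 2 h at room temperature. Compound exposure lasted 16 h at 37C.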
The target in test [20] is Peroxisome proliferator-activated receptor delta (Homo sapiens) (UniProt Q03181). As to the kind of experiment: qHTS assay to identify small molecule antagonists of the peroxisome proliferator-activated receptor delta (PPARd) signaling pathway (AID 743215; active means well fitted inhibition curve with a large enough effect in the signal ratio in the repeat runs, not every such curve was filed as active; the % refers to the signal ratio;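 further: cells stimulated with agonist L165041 at 300 nM final during compound exposure; series mostly up to about 62 µM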). Put shortly: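 PPARd UAS-bla HEK293H cells were pre-incubated 5 h at 37 C, then given test compounds in DMSO plus agonist L165041 (300 nM final). After 17 h at 37 C, beta-lactamase FRET substrate was added; fluorescence read after 2 h at room temperature.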

Several values for one entry are separate records, joined by “and”; a condition that tells them apart may be missing. Equal values may be shown once. Records with an inconclusive call do not appear. More than one record can exist for a structure, and the calls need not agree. Activity calls are given as the source filed them. Unless noted, the call rests on the fitted dose curve; in most records, active means well fitted curve in the direction sought with a large enough effect in the repeat runs; inconclusive means weak or mixed curves; inactive means no such curve, though single readings can be large; an effect the other way counts as inactive or inconclusive.

This note sets out measurements from PubChem BioAssay (Tox21).

Sequence of Peroxisome proliferator-activated receptor delta (Homo sapiens) (Q03181 whole entry, looked up): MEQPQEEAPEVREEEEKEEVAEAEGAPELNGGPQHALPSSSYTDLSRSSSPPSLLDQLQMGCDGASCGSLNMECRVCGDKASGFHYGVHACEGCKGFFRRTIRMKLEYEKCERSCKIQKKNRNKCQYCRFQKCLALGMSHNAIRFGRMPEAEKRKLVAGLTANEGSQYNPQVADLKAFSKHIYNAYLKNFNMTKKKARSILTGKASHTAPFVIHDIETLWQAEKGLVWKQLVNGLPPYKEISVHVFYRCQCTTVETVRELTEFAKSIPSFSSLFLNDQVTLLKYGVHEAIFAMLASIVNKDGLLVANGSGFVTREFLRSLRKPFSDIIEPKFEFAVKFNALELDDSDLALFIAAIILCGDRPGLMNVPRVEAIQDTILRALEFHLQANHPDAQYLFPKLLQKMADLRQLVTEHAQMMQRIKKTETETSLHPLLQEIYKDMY
Sequence of Aryl hydrocarbon receptor (Homo sapiens) (P35869 whole entry, looked up): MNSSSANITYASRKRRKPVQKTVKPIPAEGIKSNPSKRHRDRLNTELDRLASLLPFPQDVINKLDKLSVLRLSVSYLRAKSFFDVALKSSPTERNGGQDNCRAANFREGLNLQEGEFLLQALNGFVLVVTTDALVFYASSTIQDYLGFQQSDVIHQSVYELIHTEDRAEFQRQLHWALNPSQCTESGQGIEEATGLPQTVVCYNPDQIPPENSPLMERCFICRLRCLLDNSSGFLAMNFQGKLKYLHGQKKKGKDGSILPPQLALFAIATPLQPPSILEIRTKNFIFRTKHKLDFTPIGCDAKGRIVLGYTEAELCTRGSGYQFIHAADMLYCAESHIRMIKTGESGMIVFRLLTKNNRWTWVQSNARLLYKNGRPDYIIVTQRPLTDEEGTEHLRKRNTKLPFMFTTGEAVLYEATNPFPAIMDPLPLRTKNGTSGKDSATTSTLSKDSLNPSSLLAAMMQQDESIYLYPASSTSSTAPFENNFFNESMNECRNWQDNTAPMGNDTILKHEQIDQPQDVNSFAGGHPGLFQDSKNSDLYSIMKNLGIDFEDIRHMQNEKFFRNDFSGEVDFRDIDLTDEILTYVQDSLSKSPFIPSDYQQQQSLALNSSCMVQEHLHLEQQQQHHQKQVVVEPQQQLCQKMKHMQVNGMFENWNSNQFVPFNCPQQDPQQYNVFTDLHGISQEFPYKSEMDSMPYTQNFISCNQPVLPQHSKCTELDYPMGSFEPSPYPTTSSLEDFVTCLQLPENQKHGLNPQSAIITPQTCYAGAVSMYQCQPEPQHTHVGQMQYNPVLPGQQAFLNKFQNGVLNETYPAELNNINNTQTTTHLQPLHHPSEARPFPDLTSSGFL
Sequence of Vitamin D3 receptor (Homo sapiens) (P11473 whole entry, looked up): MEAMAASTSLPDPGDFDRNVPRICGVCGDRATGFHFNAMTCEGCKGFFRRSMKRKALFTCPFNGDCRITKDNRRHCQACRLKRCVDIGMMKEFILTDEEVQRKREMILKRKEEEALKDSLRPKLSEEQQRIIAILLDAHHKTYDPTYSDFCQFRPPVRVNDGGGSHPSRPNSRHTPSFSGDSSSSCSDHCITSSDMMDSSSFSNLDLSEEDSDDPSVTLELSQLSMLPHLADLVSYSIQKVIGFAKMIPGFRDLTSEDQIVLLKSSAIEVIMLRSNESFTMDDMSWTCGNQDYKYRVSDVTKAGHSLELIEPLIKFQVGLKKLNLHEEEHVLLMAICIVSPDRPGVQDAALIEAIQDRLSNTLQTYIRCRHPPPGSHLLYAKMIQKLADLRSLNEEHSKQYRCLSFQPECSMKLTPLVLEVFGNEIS
Sequence of Bile acid receptor (Homo sapiens) (Q96RI1 whole entry, looked up): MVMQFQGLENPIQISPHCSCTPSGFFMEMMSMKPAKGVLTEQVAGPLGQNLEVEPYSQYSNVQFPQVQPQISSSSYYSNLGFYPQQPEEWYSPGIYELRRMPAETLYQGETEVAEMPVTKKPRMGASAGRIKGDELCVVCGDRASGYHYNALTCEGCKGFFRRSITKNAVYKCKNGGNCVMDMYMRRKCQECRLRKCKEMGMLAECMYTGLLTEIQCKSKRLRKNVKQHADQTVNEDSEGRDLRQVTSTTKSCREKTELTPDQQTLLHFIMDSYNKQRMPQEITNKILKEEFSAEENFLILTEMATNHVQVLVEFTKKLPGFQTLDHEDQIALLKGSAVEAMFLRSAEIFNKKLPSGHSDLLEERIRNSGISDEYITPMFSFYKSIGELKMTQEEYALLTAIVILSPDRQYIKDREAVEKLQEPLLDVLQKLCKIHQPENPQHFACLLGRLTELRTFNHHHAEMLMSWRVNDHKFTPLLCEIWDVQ
Sequence of Peroxisome proliferator-activated receptor gamma (Homo sapiens) (P37231 whole entry, looked up): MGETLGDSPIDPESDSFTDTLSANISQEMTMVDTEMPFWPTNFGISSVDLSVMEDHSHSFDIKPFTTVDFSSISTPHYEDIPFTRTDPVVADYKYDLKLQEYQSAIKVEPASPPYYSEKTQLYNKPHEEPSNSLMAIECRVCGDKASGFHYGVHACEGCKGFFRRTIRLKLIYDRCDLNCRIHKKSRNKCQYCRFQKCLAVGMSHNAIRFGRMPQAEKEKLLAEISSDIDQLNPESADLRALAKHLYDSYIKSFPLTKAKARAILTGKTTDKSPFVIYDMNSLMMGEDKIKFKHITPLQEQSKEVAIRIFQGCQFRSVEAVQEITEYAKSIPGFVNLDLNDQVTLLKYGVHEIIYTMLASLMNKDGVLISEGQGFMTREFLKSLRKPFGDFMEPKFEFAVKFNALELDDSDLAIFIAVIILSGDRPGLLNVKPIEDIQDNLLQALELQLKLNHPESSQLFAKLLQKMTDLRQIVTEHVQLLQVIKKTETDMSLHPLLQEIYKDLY

In the case of `CN(C)c1ccc(O)c2c1C[C@H]1C[C@H]3[C@H](N(C)C)C(=O)C(C(N)=O)=C(O)[C@@]3(O)C(=O)C1=C2O`, the Potency result in [1], in [3], in [5], in test [6] and in test [10] was “inactive” in each case. The Potency entry in test [2] was “inactive and 7.7 µM (active)”. In addition, the call in test [4], in test [7], in test [8], in test [9], in test [11] and in test [12] was inactive. For the same compound, the call in [13], in test [14] and in test [15] was inactive.
As to `CN(C)c1ccc(Cc2ccc(N(C)C)cc2)cc1`, the Potency result in test [1], in test [3], in test [5], in test [6] and in test [10] was “inactive” throughout. In addition, the call in [16], in test [17], in test [4], in test [7], in test [8] and in test [9] was inactive. Besides, the compound was classed as inactive in test [11], in [18], in [12], in test [19], in [13] and in test [14]. For the same compound, in test [15], the outcome was inactive.
In the case of `O=[N+]([O-])c1ccc2nc[nH]c2c1`, the Potency entry in [1], in test [3], in test [6] and in test [10] was “inactive” each time. Further, the call in [16], in test [4], in test [7], in test [8], in test [9] and in test [11] was inactive. For the same compound, the result in test [18], in test [12], in [19] and in test [13] was inactive.
Consider `N[C@H](Cc1c[nH]c2ccccc12)C(=O)O`, for which the Potency result in test [1], in [3], in [5], in [6] and in [10] was “inactive” throughout. In addition, the outcome in [16], in [4], in test [7], in test [8], in test [9] and in [11] was inactive. Moreover, the compound was called inactive in test [20], in [13], in test [14] and in [15].
Consider `O=C(O)/C=C/C(=O)O`, for which the outcome in [4], in [7], in [8], in test [9], in test [11] and in test [20] was inactive. The result in test [12], in test [13], in test [14] and in test [15] was inactive. Besides, the Potency result in test [5], in test [6] and in test [10] was “inactive” in each case.
`C=CC(C)CCCC(C)(C)O` (stereo not drawn): the Potency entry in test [1], in test [2], in [3], in test [5], in test [6] and in test [10] was “inactive” each time. Moreover, the result in test [16], in [4], in [7], in [9], in test [11] and in test [12] was inactive. The compound was called inactive in test [13], in test [14] and in test [15].
For `COc1ccccc1OCC(O)CO` (stereo not drawn), the Potency entry in test [1], in test [2], in test [3], in test [5], in test [6] and in test [10] was “inactive” in each case. Further, the outcome in test [16], in test [4], in [7], in test [9], in [11] and in test [12] was inactive. Moreover, the result in [13], in [14] and in test [15] was inactive.
With `CC(=O)CC(C)(C)O`, the Potency result in [1], in test [3], in [5], in test [6] and in [10] was “inactive” in each case. The compound was called inactive in test [16], in test [17], in test [4], in [7], in test [8] and in test [11]. The compound was classed as inactive in test [20], in test [18], in test [19], in [14] and in [15].
Consider `CCCCCCCCCCCCCCCCO`, for which the Potency entry in [1], in test [2], in [3], in [6] and in [10] was “inactive” throughout. For the same compound, the result in test [16], in test [4], in test [7], in test [8], in test [9] and in [11] was inactive. Further, the compound was classed as inactive in test [12], in test [13], in [14] and in test [15].
As to `CC1(C)CC(N)CC(C)(CN)C1` (stereo not drawn), the Potency entry in test [1], in test [3], in test [5], in test [6] and in [10] was “inactive” throughout. Further, the outcome in [16], in [17], in [4], in test [7], in [8] and in test [11] was inactive. Further, the result in [13] was inactive.
